Compound activity deposited in PubChem BioAssay by National Center for Advancing Translational Sciences (NCATS).
In the library only some 10% were active in any assay of this set; here they are far more common.
HP1b chromo inh: inhibitors of HP1-beta chromodomain binding to methylated histone tails | P83916 | AlphaScreen HP1-beta / biotin-H3K9me3 peptide binding | Potency, µM (series often up to 114 µM), without a hit: top-dose activity change, negative = inhibition, actives largely listed as inhibitors | hit rate 0.56% among 390,000 | AID 540317; further: potency means the concentration at half of the fitted maximal effect; nearly all actives have a fitted effect of over 70% in size
Target sequence (P83916 whole entry, looked up): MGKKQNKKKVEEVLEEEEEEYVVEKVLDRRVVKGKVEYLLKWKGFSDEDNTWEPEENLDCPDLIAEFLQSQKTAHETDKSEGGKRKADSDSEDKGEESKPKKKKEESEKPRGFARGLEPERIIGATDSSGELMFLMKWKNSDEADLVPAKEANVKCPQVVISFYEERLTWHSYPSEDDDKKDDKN
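Compound inhibition of the preformed complex between 50 nM HP1-beta and 50 nM biotinylated H3K9me3 peptide was read by AlphaScreen. Buffer was PBS pH 7.4 with 0.01% Tween-20. Incubations ran 30 min at room temperature, with 10 ug/mL donor/acceptor beads.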
BAZ2B block: blocks human BAZ2B. Q9UIF8. AlphaScreen BAZ2B-H3K14Ac peptide displacement. Potency, µM (titrated, usually from 114 µM), without a hit: top-dose activity change, negative = inhibition, hits mostly inhibitors. hit rate 4.4% among 360,000. AID 504333; further: potency means the concentration at half of the fitted maximal effect; on the % scale 0 is the no-effect control and ±100 the full control effect; nearly all actives have a fitted effect of over 60% in size
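Protein-peptide AlphaScreen: BAZ2B 50 nM, b-H3K14Ac 50 nM, 1x PBS pH 7.4 + 0.01% Tween-20. Preincubation 30 min RT; cpd 30 min RT (top 110 uM); beads 20 min RT, light-protected.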
Six1-Eya2 blk: Six1/Eya2 interaction inhibition | AlphaScreen GST-Six1/His-Eya2 binding, biochemical; stronger effect = lower value | activity change, % (test concentration not listed) | hit rate 0.56% among 360,000 | AID 651725; in the data active means activity change below about -65%; inconclusive means mostly about -30% to -63%; further: on the % scale 0 is the no-effect control and ±100 the full control effect
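Six1/Eya2 binding was read as AlphaScreen signal after compounds were pinned into GST-Six1 plus His-tagged Eya2 (5X stock 250/500 nM) in pH 8.0 Tris/NaCl/TCEP buffer, beads added, then incubated 1 h, 37 C, dark.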
CtBP-E1A inh: inhibitors of CtBP/E1A interaction | AlphaScreen GST-E1A/His-CtBP binding, 1536-well; stronger effect = lower value | activity change, % (no concentration beside the values) | hit rate 0.49% among 340,000 | AID 651724; in the data active means activity change below about -65%; inconclusive means mostly about -30% to -63%; further: on the % scale 0 is the no-effect control and ±100 the full control effect
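In 5 uL wells, 23 nL compound meets equimolar GST-E1A and His-CtBP (5X stock 125 nM each) for 2 h, 37 °C. Beads (5X, 50 ug/mL) then 1 h, 37 °C, dark.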
G9a block: inhibitors of human histone lysine methyltransferase G9a; G9a H3K9 monomethylation, AlphaScreen, 2 h; Q96KQ7; Potency, µM (highest dose often 102 µM), without a hit: at the top dose activity, negative = inhibition, usual class: inhibitors; AID 504332; hit rate 8.8% among 350,000; further: potency means the concentration at half of the fitted maximal effect; on the % scale 0 is the no-effect control and ±100 the full control effect; nearly all actives have a fitted effect of over 75% in size
Target sequence (Q96KQ7 913-1193 limits assumed): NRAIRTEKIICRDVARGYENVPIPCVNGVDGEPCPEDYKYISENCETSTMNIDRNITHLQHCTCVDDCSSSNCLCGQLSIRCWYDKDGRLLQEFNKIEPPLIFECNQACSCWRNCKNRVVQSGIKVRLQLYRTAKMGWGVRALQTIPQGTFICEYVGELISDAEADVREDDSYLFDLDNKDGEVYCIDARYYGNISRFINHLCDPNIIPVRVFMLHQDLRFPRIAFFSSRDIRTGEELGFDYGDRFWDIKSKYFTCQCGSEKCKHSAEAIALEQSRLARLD
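AlphaScreen read-out: biotin-H3K9 peptide (500 nM) methylation by 20 nM enzyme with 20 uM SAM, 2 h at room temperature after 15 min compound preincubation; anti-monomethyl H3K9 antibody plus donor/acceptor beads, 10 min dark.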
JMJD2A Tudor: JMJD2A Tudor domain (human) inhibition; O75164; AlphaScreen JMJD2A-Tudor / H3K4me3 peptide binding; Potency, µM (top dose mostly 114 µM), for inactives: at the top dose activity change, negative = inhibition, actives largely listed as inhibitors; hit rate 4.4% among 390,000; further: potency means the concentration at half of the fitted maximal effect; on the % scale 0 is the no-effect control and ±100 the full control effect; nearly all actives have a fitted effect of over 50% in size
Active calls of the source: *; ? = inconclusive; nt = not tested or not shown; ! = a repeat was not active; [ ] = dose if it differs, or a comment. Unless noted, the call rests on the fitted dose curve; in most records, active means well fitted inhibition curve with a large enough effect; inconclusive means small, poorly fitted or top-dose-only effect; inactive means no such curve, though single readings can be large or run the other way.

SMILES	HP1b chromo inh	BAZ2B block	Six1-Eya2 blk	CtBP-E1A inh	G9a block	JMJD2A Tudor
COc1ccc(/C=N/NC2=NCCCCC2)c(OC)c1	26.7%	-17.2%	2.6	7.2	11.2µM*	-10.9%
CN(C)S(=O)(=O)c1cccc(COC(=O)C2=COCCO2)c1	46.4%	nt	-3.5	4.6	4.2%[59 µM]	-9.0%
Cc1ccccc1C(=O)c1cccn1CC(=O)NCC1CCCO1 (stereo unspecified)	23.6%	7.9%	-3.8	4.5	44.7µM*	-15.9%
S=c1[nH]nc(-c2ccccc2Cl)n1/N=C/C=C/c1ccco1	-25.2%	?	-8.2	-6.6	1.12µM*	15.8µM*
CCN(CC(F)(F)C(F)F)S(=O)(=O)c1ccc(NC(=O)OC)cc1	?	2.1%	3.4	5.2	52.6%[59 µM]	20µM*
Cc1ccccc1Cn1nnc2c1C(=O)c1ccccc1C2=O	-1.7%	nt	-9.5	-11.1	nt	-6.9%
CC(C)(C)c1nnc(NC(=O)C2CC(=O)N(CCc3ccc(F)cc3)C2)s1 (stereo unspecified)	-15.9%	7.7%	0.0	10.3	31.6µM*	-15.8%
O=C1CC(N(O)c2ccccc2)C(=O)N1c1ccc(Cl)c(Cl)c1 (stereo unspecified)	17.6%	-12.8%	-12.2	nt	50.1µM*	-13.3%
COc1ccc(NC(=S)Nc2ccccc2OC)c(OC)c1	?	-10.4%	2.8	-1.3	-15.6%[59 µM]	?
COc1cccc(Cn2cnc(-c3ccccc3OC)c2C2CC2)c1	nt	nt	-5.4	-3.9	nt	nt
Cc1ccc(OCC(=O)NC2=NCCS2)cc1	?	-6.5%	-1.5	-8.6	nt	-16.9%
S=C1NCN(Cc2cccnc2)CN1c1cccc2ccccc12	24.7%	-10.0%	2.5	-1.5	-25.5%	3.2%
c1ccc(CN2CCN(c3nc(NCc4ccco4)c4ccccc4n3)CC2)cc1	-15.8%	50.1µM*	-20.8	?	?	?
COc1ccc(OC)c(-c2cc(C(=O)Nc3cccc(Cl)c3C)no2)c1	17.9%	5.3%	nt	nt	10.3%[59 µM]	-14.0%
CCOC(=O)c1sc2ncn(C(C)C(=O)OCC)c(=O)c2c1C (stereo unspecified)	33.6%	-7.9%	2.9	-1.3	5.0%[59 µM]	9.7%
CC(C)(C)OC(=O)N(CCc1ccccc1)Cc1cccc(OCc2cccc(NC(=O)C3CCCC3)c2)c1	43.8%	nt	1.3	2.2	nt	-3.6%
C=CCN1CCc2c(cc(O)c(O)c2Cl)C(c2ccccc2)C1 (stereo unspecified)	20.1%	?	-2.7	-13.9	7.08µM*!	?
COc1cc(NC(=O)C(OC(=O)CNC(=O)c2ccccc2)c2ccccc2)cc(OC)c1 (stereo unspecified)	nt	nt	nt	nt	nt	-11.6%
C#CCOCCOCCOCCNc1nc(N2CCN(C(=O)Cn3cc(CCCCN)nn3)CC2)nc(N2CCN(C(=O)Cn3cc(CC(C)O)nn3)CC2)n1 (stereo unspecified)	85.1%	?	15.0	0.1	50.1µM*	-11.4%
Cc1ccc(Nc2c(-c3ccc(C)o3)nc3cccc(C)n23)cc1	?	25.1µM*	nt	nt	17.8µM*	44.7µM*
COc1ccc(NC(=O)c2ccc(CN3CCc4ccccc4C3)cc2)cc1OC	9.8%	-23.2%	-14.2	1.6	70.8µM*	-1.3%
Cc1ccc(C(=O)CCC(=O)OCc2nnc(-c3ccccc3)o2)cc1	30.1%	1.4%	4.3	-4.2	8.3%	2.8%
Cc1cccc(-n2nnnc2SCC(=O)Nc2ccc(N3CCN(C)CC3)cc2)c1	-3.4%	?	-14.1	-6.2	44.7µM*	?
NS(=O)(=O)c1cccc(NC(=O)CCSc2ccc(Cl)cc2)c1	43.6%	-5.7%	7.9	1.5	1.41µM*	9.0%
Cn1c(=O)c2cc(NC(=O)NCc3ccc(F)cc3)ccc2n1C	nt	nt	0.1	-2.0	nt	nt
SMILES	HP1b chromo inh	BAZ2B block	Six1-Eya2 blk	CtBP-E1A inh	G9a block	JMJD2A Tudor
COC(=O)CC1=NN(c2ccccc2)C(=O)/C1=C\c1ccc(OC)cc1	-9.8%	?	1.3	-0.6	20µM*	-30.5%
Cc1ccc(-c2nc3cccc(C)n3c2Nc2ccc3c(c2)OCO3)o1	?	28.2µM*	nt	nt	17.8µM*	39.8µM*
CN1CCN(C(=O)c2ccc3c(=O)n(Cc4ccc(Cl)cc4)c(=S)[nH]c3c2)CC1	24.9%	-20.0%	-10.0	-7.6	44.7µM*	-32.5%
Cc1cccc(Nc2nc(C#N)nc(NC3CCCC3)n2)c1	nt	nt	nt	nt	nt	2.7%
COc1ccc(C)cc1NCc1cc(=O)oc2cc(-c3ccccc3)c(O)cc12	19.3%	5.4%	-2.8	-24.2	-6.6%	-12.7%
Cc1nn(C(C)C(=O)NCCCN2CCCCCC2)c(=O)c2c1sc1ccccc12 (stereo unspecified)	15.6%	-22.5%	-5.0	-0.5	50.1µM*	50.1µM*
COc1ccccc1N1CCN(C(=O)COc2cccc3ccccc23)CC1	18.2%	-28.9%	-10.7	-3.7	28.1%	-23.3%
O=C(COc1cccc2ccccc12)Nc1ccc(Cl)cc1C(=O)O	10.4%	-17.9%	-9.3	2.6	79.4µM*	-26.9%
O=C(NCC1CCCO1)c1ccc2c(=O)n(CC3CCCO3)c(=S)[nH]c2c1 (stereo unspecified)	28.7%	?	-1.3	-16.8	?	7.94µM*
CCCCC[C@]12Cc3cc(OC)c(OC)cc3C(O1)c1c(cc(C)n(-c3ccccc3)c1=O)O2	nt	11.2µM*	nt	nt	7.8%[2.33 µM]	nt
Cc1cc(C(=O)Nc2ccc(Nc3ccccc3)cc2)ccc1[N+](=O)[O-]	22.4µM*	-25.4%	?	-20.8	8.3%[0.501 µM]	10µM*
COc1ccc(-n2cc(-c3ccccc3)[nH]c2=S)c(OC)c1	-1.0%	?	-17.4	-19.5	?	?
COc1cc(/C=N\Nc2nc3ccccc3[nH]2)cc(OC)c1OC	14.0%	?	-19.5	-16.0	nt	-9.4%[57.1 µM]
Cc1ccc2cc(C=C(C#N)C#N)c(N3CCCCC3)nc2c1	?	?	-0.8	12.7	44.7µM*	?
COc1ccc(CCNC(=O)CCS(=O)(=O)c2ccc3nc(C)sc3c2)cc1OC	42.2%	1.9%	-7.4	-5.5	28.4%	-2.1%
CCOc1cccc(C2c3c(-c4cc(C)ccc4O)n[nH]c3C(=O)N2Cc2ccco2)c1 (stereo unspecified)	-0.2%	?	nt	nt	?	?
CC(C)Oc1ccc(CNC(=O)c2ccc(CS(=O)c3cccc(Cl)c3)o2)cc1 (stereo unspecified)	22.9%	-12.4%	nt	nt	-24.2%[59 µM]	-10.3%
COc1ccc(/C=N/Nc2nonc2N)c(OC)c1	38.9%	-22.2%	-3.3	nt	?	-6.8%
O=[N+]([O-])c1ccc(N/N=C/c2cccc(O)c2O)c(S(=O)(=O)N2CCOCC2)c1	1.0%	?	-21.3	-3.6	35.5µM*	-20.7%
CCN(CC)CCNC(=O)c1ccc2c(c1)NC(=O)c1ccccc1S2	24.3%	4.8%	-3.3	-7.2	44.7µM*	-7.5%
Cc1ccc(-c2cc(C(=O)Oc3ccccc3)c3cc(C)ccc3n2)cc1	70.6%	-1.0%	nt	nt	-2.7%[59 µM]	19.0%
